The list is not random: actives were taken first. Their share in the collection is about 4.7%.
DRD3 agonist – agonists of human D3 dopamine receptor. P35462. D3R DiscoveRx beta-arrestin cells, luminescence, 90 min. AID 652048. max activation, %. 410,000 tested, 0.58% active; in the data active = max activation above about 30%; also: 0% is about no effect
Target sequence (P35462 whole entry, looked up): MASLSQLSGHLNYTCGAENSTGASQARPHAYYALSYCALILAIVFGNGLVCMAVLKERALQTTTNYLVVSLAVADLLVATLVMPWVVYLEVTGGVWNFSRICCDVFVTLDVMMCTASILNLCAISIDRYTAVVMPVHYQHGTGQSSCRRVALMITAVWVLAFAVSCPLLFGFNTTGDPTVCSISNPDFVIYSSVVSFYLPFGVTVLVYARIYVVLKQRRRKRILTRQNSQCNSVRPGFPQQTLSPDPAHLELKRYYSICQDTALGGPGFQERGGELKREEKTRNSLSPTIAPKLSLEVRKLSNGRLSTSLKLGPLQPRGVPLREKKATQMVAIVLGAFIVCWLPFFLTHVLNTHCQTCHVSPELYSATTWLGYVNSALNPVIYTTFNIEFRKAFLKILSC
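Agonist-mode cell screen: cells plated at 1500/well and incubated overnight at 37 °C, then exposed to library compounds for 90 min at 37 °C. Detection reagent was added for 30–60 min at room temperature, and luminescence was read.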
D3 antag – blocks the human D3 dopamine receptor; max response, negative = inhibition, %; D3R cells, DiscoveRx beta-arrestin luminescence, antagonist mode; hits give low values; 360,000 tested, 2.5% active; AID 652054; P35462; in the data active = max response below about -50%; inconclusive = no clear call, values can overlap the other calls; also: % is scaled to controls: 0 for no effect and ±100 for the full control effect
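Cells expressing the human receptor were seeded at 1500 cells/well, incubated overnight at 37 degrees C in 5% CO2, then exposed to library compounds with dopamine controls for 90 minutes at 37 degrees C before luminescent detection.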
ATXN2 expr inh – inhibitors of ATXN2 expression; HEK-293 ATXN2-luciferase reporter, luminescence, 24 h; AID 1745845; 360,000 tested, 0.72% active; Potency, µM (series often up to 57 µM), inactives show at the highest dose activity change, negative = inhibition, usual class: inhibitors; also: potency is read from the fitted curve at half-maximal effect; % is scaled to controls: 0 for no effect and ±100 for the full control effect; nearly all actives have a fitted effect of over 55% in size
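ATXN2-luciferase reporter cells (luciferase flanked by upstream and downstream ATXN2 gene portions) were treated 24 h at 37 °C with compounds at up to 57 uM. SteadyGlo luminescence gave expression; GF-AFC fluorescence gave viability.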
HepG2 viability – HepG2 cytotoxicity, counter-screen for TGF-b inhibitors; HepG2 CAGA-GFP viability, ATP luminescence, 18 h; 410,000 tested, 0.76% active; AID 588856; Potency, µM (titrated, usually from 46.1 µM), without a hit: at the top dose activity change, negative = cytotoxicity, actives largely listed as cytotoxic; also: potency is read from the fitted curve at half-maximal effect
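HepG2 CAGA-GFP cells (1000/well, DMEM with 1% FBS) received compound, then TGF-beta at 500 pg/mL final, and were incubated 18 hours at 37 degrees C. Viability was read by CellTiter-Glo luminescence. Media-only wells were set as complete cell-killing and DMSO as no toxicity.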
ATXN viability – cell viability loss in ATXN counter-screen | S2 cells (HEK-293 line with an ATXN2-luciferase reporter) viability, CellTiter-Fluor protease fluorescence, 24 h | 400,000 tested, 0.49% active | Potency, µM (highest dose often 56.7 µM), hits mostly cytotoxic | AID 651635; also: potency is read from the fitted curve at half-maximal effect; nearly all actives have a fitted effect of over 40% in size
TGFb inhibitor – TGF-b pathway inhibition | AID 588855 | 410,000 tested, 1.2% active | Potency, µM (doses to about 46.1 µM), for the others: at the top dose activity, negative = inhibition, usual class: inhibitors | HepG2 CAGA-GFP TGF-b/SMAD3 reporter, GFP fluorescence, 18 h; TGF-beta stimulated, 500 pg/mL final; also: potency is read from the fitted curve at half-maximal effect; % is scaled to controls: 0 for no effect and ±100 for the full control effect; nearly all actives have a fitted effect of over 65% in size
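Inhibition of TGF-beta-driven CAGA-GFP reporter expression in HEPG2 cells is measured by cellular GFP fluorescence after 18 h stimulation with 500 pg/mL recombinant TGF-beta in 1% FBS medium at 37 degrees C.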
Numbers without * were called inactive; i = inactive; ? = inconclusive; / = not tested or not shown; ! = repeats disagree; [ ] = another dose, or the depositor's remark. Unless noted, calls follow the shape of the dose curve; as a rule, active = well fitted curve in the direction sought with a large enough effect; inconclusive = small, poorly fitted or top-dose-only effect, or another doubt; inactive = no such curve, though single readings can be large; an effect the other way counts as inactive or inconclusive.

SMILES	DRD3 agonist	D3 antag	ATXN2 expr inh	HepG2 viability	ATXN viability	TGFb inhibitor
O=C(Cc1ccccc1)N1CCN(C2CCCC2)CC1	-4	-72*	3%	1%	i	2%
N#Cc1c(/N=C/C2C(=O)NC(=S)NC2=O)sc2c1CCCC2	32*	3	-4%	-13%	i	1%
CC(C)c1ccc(N2C(=O)NC(=O)/C(=C/C=C/c3ccco3)C2=O)cc1	3	?	28µM*	16%	/	?
C[C@]12C=CC(=O)C=C1CC[C@@H]1[C@@H]2CC[C@]2(C)OC(=O)CC[C@@H]12	-7	/	/	/	/	/
Cc1c(NS(=O)(=O)c2ccccc2)ccc([N+](=O)[O-])c1Cl	4	-20	?	-25%	?	11µM*
CCCCCCC(=O)O[C@H]1CC[C@H]2[C@@H]3CC[C@H]4CC(=O)C=C(C)[C@]4(C)[C@H]3CC[C@]12C	7	/	/	/	/	/
Cc1c(CCNS(=O)(=O)c2ccccc2)sc2nc(-c3ccc(Cl)cc3)nn12	5	/	/	-20%	/	13µM*
Cc1nc(N2CCN(Cc3ccccc3)CC2)nc2c1C(=O)CC(C)C2 (stereo not given)	-1	-60*	-7%	10%	i	?
CCc1ccc(CNCCc2ccc(F)cc2)cc1	-8	-14	-14%	-43%	i	14%
CC(C)CC(=O)Nc1ccc(C(=O)Cn2c(=O)oc3ccccc32)cc1	1	-25	/	-2%	i	0%
COc1ccc(-n2nnnc2C(c2cccc(OC)c2OC)N2CCC(n3c(=O)[nH]c4ccccc43)CC2)cc1 (stereo not given)	10	18	-36%	-14%	?	?
COc1ccccc1N1CCN(Cc2ccc(F)cc2)CC1	-4	-82*	-12%	-7%	i	-1%
Cn1c(O)c(C(=N)COc2ccccc2)c(=O)n(C)c1=O	45*	-4	22%	8%	i	14%
CCOc1ccc(S(=O)(=O)NCCc2sc3nc(-c4ccc(C)cc4)nn3c2C)cc1	10	/	/	0%	/	14µM*
CCOc1ccc(N2C(=O)/C(=C\c3cccs3)C(=O)NC2=S)cc1	-12	?	32µM*	-33%	35µM*	?
O=C(Cc1ccccc1)OCCN1CCOCC1	5	-13	-8%	-12%	i	-10%
CCOC(=O)c1c(/N=C/C2C(=O)NC(=S)NC2=O)sc2c1CCC2	-3	-14	-14%	-2%	i	28%
COC(=O)C1=C(c2ccccc2OCc2ccccc2)C[C@@H]2CC[C@H]1N2C(=O)NC1CCN(Cc2ccccc2)CC1	-71	-85*	?	-10%	?	?
CCOC(=O)[C@]12Cc3cc(Cl)ccc3[C@H]1N(Cc1ccccc1)C(=O)c1cc(OC)ccc12	-4	?	18µM*	/	13µM*	/
CC1(C)C2CC=C(CN3CCOCC3)C1C2 (stereo not given)	2	-53*	-1%	-5%	i	-11%
CN(C)CCc1c[nH]c2ccccc12	-13	/	27%[222 µM]	/	i	/
Cc1cc(C)c(N)cc1C	9	7	-2%	-54%	i	0%
COC(=O)C1=C(c2ccccc2OCc2ccccc2)C[C@@H]2CC[C@H]1N2C(=O)NCc1ccccc1	-12	-13	?	-3%	?	?
O=C(Cn1c(=O)oc2cc(S(=O)(=O)N3CCCCC3)ccc21)N1CCCCC1	6	6	/	34%	i	49%
Brc1ccccc1OCCCN1CCOCC1	-66	-51*	53%	5%	i	?
SMILES	DRD3 agonist	D3 antag	ATXN2 expr inh	HepG2 viability	ATXN viability	TGFb inhibitor
COc1ccc(CN2CCN(c3ccccc3F)CC2)cc1O	9	-70*	-9%	5%	i	-4%
CCN1CCN(Cc2ccc(C)cc2C)CC1	-2	-72*	-8%	8%	i	0%
COC(=O)C1=C(c2ccc(OCc3ccccc3)cc2)C[C@@H]2CC[C@H]1N2C(=O)NCCCc1ccccc1	-9	-51*	1%	-15%	i	6%
O=c1[nH]c2ccccc2n1C1CCN(Cc2ccc(-c3[nH]c4cc5ncnc5cc4nc3-c3ccccc3)cc2)CC1	-16	-96*	?	/	?	/
Cc1c(P(=S)(c2ccccc2)c2ccccc2)[n+]2ccccc2n1CCc1ccccc1	/	/	?	-52%	?	?
CN1c2ccc([N+](=O)[O-])cc2CC2(C(=O)NC(=O)NC2=O)C1c1ccccc1 (stereo not given)	-4	?	0%	2%	i	-24%
C/C(=N\NC(N)=S)C12CC3CC(CC(C3)C1)C2	-6	10	?	-7%	16µM*	11µM*
CC(C)N1CCN(Cc2ccccc2C(F)(F)F)CC1CCO (stereo not given)	-11	-53*	-17%	-12%	i	-1%
Cc1nc2ccccn2c1C(=O)N=Nc1c(O)n(CCC(C)C)c2ccccc12	11	77	-8%	-4%	i	1%
CN(C)NC(=O)CCC(=O)O	/	/	-7%	/	/	/
O=[N+]([O-])c1ccc(N2CCOCC2)c2cccnc12	0	5	/	-1%	/	-14%
CCCCNC(C)(C)[P+](=O)O	-18	/	/	/	i	/
CC1=CC(=O)OC2CC3OC4C[C@@H](C)C5OC6CC7O[C@]8(C)C/C=C\C9OC%10CC%11OC(CC(C)CO)CC(O)[C@]%11(C)OC%10CC9OC8C[C@]7(C)O[C@]6(C)CCC5OC4C[C@]3(C)OC12 (stereo not given in full)	46*	60	5%	-3%	i	6%
O=C1NCN(c2ccccc2)C12CCN(C(c1cccc3ccccc13)c1nnnn1Cc1ccccc1)CC2 (stereo not given)	-9	0	-39%	-8%	/	?
O=c1[nH]c2ccccc2n1C1CCN(C(c2ccccc2)c2nnnn2-c2ccc3c(c2)OCCO3)CC1 (stereo not given)	6	130	?	10%	/	?
